Laboratory results as given in PubChem BioAssay AID1347426 (Functional Genomics Laboratory (NCATS/FGL), 2020).
Out of some 31,000 sequences screened, about 1,400 (4.5%) were called active. The sample as a whole holds a higher share of actives than the screen did. Unmarked numbers belong to inactive results.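 Rule for the calls: active = median seed-adjusted z-score above 1 or below -1; inactive = the rest.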

test: Novel Modifiers of Survival Motor Neuron (SMN) Protein: Gene Identification via Genome-wide siRNA Screen; details: HEK293T SMN2-luciferase reporter, siRNA knockdown, 72 h; actives lie on both sides;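 note: luminescence tracks full-length SMN protein made from the SMN2 reporter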
Method in brief: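 siRNA screen, 10418 genes ×3 siRNAs; 1 pmol/well, lipid reverse transfection into HEK293T SMN2-luc reporter line. 72 h, 37 °C, 5% CO2; ONE-Glo readout. Data: neg-ctrl normalized, log10, MAD; hit = MAD >1.0 or < -1.0.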

Row | Sequence | median seed-adjusted z-score
1 | GAAUGUGCUAUGAAGCUUUTT against SPRR1B | -0.721
2 | GCCCAGAAGUUUAGGGAAATT against TAP1 | -0.506
3 | CACUCGCAGUUAAUAUCAUTT against AZIN1 | -1.14 (active)
4 | GAAGGUGGAUUGCAACAAATT against GPX6 | 0.35
5 | CAAUGGUACCUAUGACUAUTT against ALG3 | -0.446
6 | GGCUCAAGUUCAACGAGUUTT against ARL4C | -0.61
7 | CUAAUGAGUUUGUCUAAUATT against PKDREJ | 0.376
8 | GCAUUGAAACGAAUGGGAATT against UBA5 | -0.105
9 | CAGGUAUGGUGAACCGUGATT against YES1 | -0.508
10 | GGUCCUCAUUGAAAACGAATT against BTBD11 | -0.00434
11 | GCAUCGUGGGCAUAGCGUATT against PCSK6 | 0
12 | CUGUUGCACUUCACAUUUUTT against TRIP13 | 1 (active)
13 | GAACUCAUGUCCGACAUAATT against STX1A | 0
14 | GGAACAGCUUAAGAUUGAATT against GNG3 | -0.186
15 | GACGAUGAAUGAAAAGGCATT against NRBP1 | -1.13 (active)
16 | GCAAGACCACGCUCCUUUATT against ARL11 | 1 (active)
17 | CCGUGAACCCAGAACAGUATT against PIP4K2A | 0.469
18 | CAUUUAGUGUACAUUCAAATT against ZNF665 | 1.13 (active)
19 | GGGUCUUCGUCAUGCUCUATT against GPR142 | -0.0636
20 | GGUCAUGAUUGCUAUCCUUTT against TAAR9 | -1.07 (active)
21 | CCACCUCUACCAAACAUUUTT against IL2RG | -0.155
22 | GGUCAAAUCAGCAAAGGUUTT against RNF25 | -0.0826
23 | GGAUUGAAAACAAACUCUATT against RET | -0.931
24 | AAGAUGCUCUCCCACCUAATT against POLD4 | 0.225
25 | GGAUUAUAGUGUCACCUAUTT against CPD | -0.198
26 | CCACCUUCAAUAUCGAGUUTT against DRD3 | 0.0447
27 | GGAUCCUUCUAUACGCAUATT against SLC4A7 | 0
28 | CAAUCUAUUAAGAAAUGUUTT against RPE | 0.616

Row | Sequence | median seed-adjusted z-score
29 | CCAUCGCAGAGGGAGAUAATT against USP43 | 0
30 | GAUAGUGACAGGUUAAUGATT against TIGD6 | -0.443
31 | GCAGGAUUGUGAUCCACCATT against PCGF3 | 0.876
32 | GAGAAGACCUUUAUACGAATT against XPOT | 0.366
33 | GGGUCAUUCUAUGGGCAAATT against OGFOD2 | 0.493
34 | GCGGCUAACAGGAUAUGUATT against ACTN2 | 0.165
35 | GCUUGUUCGGCUACACGAATT against CYP8B1 | 0
36 | AGAAUGACAGGGUCCAGAATT against OGFR | -0.565
37 | GUCCCGCAGAUUCAACAAATT against SSBP3 | 0.00592
38 | GGAAAUAGGUCUAGUACUATT against PRPF4B | -2.29 (active)
39 | GAAUAUUCUUGCAGAGUUUTT against WFDC5 | 0
40 | CUACCGGAUUGAGAUGGAATT against MEGF6 | 0
41 | UGUUAAGCUUCAUCAGUAUTT against MRGPRX1 | -0.188
42 | CCCUCGAGCAUGUUCCAAATT against PRPF6 | -1.06 (active)
43 | GAGAUUACAUAAACGGAGATT against PARP11 | 0.192
44 | GCCUAAUUGCGGAACAUAUTT against ESCO1 | 0.755
45 | GGAACUCUUUGCUGAAUUUTT against THOC4 | -1.54 (active)
46 | CCAUGUUUCUCAUUAGUGUTT against NTSR1 | -1.1 (active)
47 | GGUUGAAGCUUACUCCGGATT against DHX9 | -0.687
48 | CACGAGGAGUGGACAAUAUTT against UCK1 | -0.599
49 | CGAUGGUAUUGACUAAGUUTT against HSPA1L | -1.27 (active)
50 | CAUCAAAACUUGGAGAGCATT against FN3K | -0.508
51 | GCAGCCCUGAUGUCCAGUATT against EFS | -0.299
52 | GGUUAAUAUUGCGAAAGUATT against TXNDC1 | 0.458
53 | CUGUGGUCUCUGUCUCUUATT against GPR75 | 0
54 | CAAAAAUGAUUGCGAAUGATT against APOL4 | -0.54
55 | GCACCUAUGCAGCUCUUCATT against FBLIM1 | 0.0604
